Here are results for 39 compounds from PubChem BioAssay (NCATS).

The test addresses Cellular tumor antigen p53 (Homo sapiens) (UniProt P04637). The experiment in a line: Primary qHTS for small molecule compounds that upregulate eGFP-tagged delta133p53alpha (in N-terminal) cells. (AID 2060322). Also: nearly all actives have a fitted effect of over 75% in size.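 As to activation: series mostly up to about 56 µM; 0% = DMSO vehicle and 100% = reference activator.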 The note with it: NCI-H358 eGFP-delta133p53alpha fluorescence, 24 h; activation: stronger effect = higher value. A digest of the protocol: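 NCI-H358 cells pre-induced 24 h with 10 ng/ml doxycycline to express N-terminal eGFP-delta133p53alpha, then dosed 24 h at 37C without doxycycline; fixed, Hoechst-stained, GFP intensity by laser scanning cytometry, normalized to DMSO (0%) and 57.5 uM 5-azacytidine (100%).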

“And” between values parts separate entries of the source, which are not always exact repeats. Identical values can stand only once. Inconclusive results are not listed. Values without a mark were called inactive. The source made the active and inactive calls. Calls follow the shape of the dose curve; as a rule, active = well fitted activation curve with a large enough effect; inconclusive = small, poorly fitted or top-dose-only effect; inactive = no such curve, though single readings can be large or run the other way.
Potency is read from the fitted curve at half-maximal effect.

Cellular tumor antigen p53 (Homo sapiens), sequence (P04637 whole entry, looked up): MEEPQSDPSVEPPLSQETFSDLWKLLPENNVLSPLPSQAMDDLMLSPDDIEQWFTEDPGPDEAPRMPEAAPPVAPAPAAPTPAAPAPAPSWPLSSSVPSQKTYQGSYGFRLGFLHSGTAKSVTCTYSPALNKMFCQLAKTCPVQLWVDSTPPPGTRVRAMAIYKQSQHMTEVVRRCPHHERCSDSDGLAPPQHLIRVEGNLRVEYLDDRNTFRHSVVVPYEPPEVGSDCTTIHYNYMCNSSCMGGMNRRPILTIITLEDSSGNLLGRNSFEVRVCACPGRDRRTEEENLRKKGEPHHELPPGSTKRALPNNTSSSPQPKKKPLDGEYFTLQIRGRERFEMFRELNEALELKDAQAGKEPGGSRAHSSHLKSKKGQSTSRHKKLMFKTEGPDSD

As to `COc1cc2c(cc1OC)C(C(C(=O)N(CCc1ccc(OC)c(OC)c1OC)CCc1ccc(OC)c(OC)c1OC)c1ccccc1)=NCC2` (centres undefined), the activation is 3.95%.

As for `C[N+]1(C)CCCC(OC(=O)C(O)(c2ccccc2)c2ccccc2)C1` (centres undefined), the activation was -37.9%.

For `C/C(=C(\CCO)SS/C(CCO)=C(\C)N(C=O)Cc1cnc(C)nc1N)N(C=O)Cc1cnc(C)nc1N`, the activation was -9.6%.

In the case of `CCCCCCOC(=O)N=C(N)c1ccc(NCc2nc3cc(C(=O)N(CCC(=O)OCC)c4ccccn4)ccc3n2C)cc1`, the activation is 20.7%.

As to `CCCCOC(=O)c1ccc(O)cc1`, the activation is -13%.

On to `Nc1ccccc1NC(=O)CCCCCCC(=O)Nc1ccccc1`, for which the activation was -13.4%.

For the compound `CC(=O)O[C@H]1CC[C@@]2(C)C(=CC[C@@H]3[C@@H]2CC[C@]2(C)C(C(C)=O)=CC[C@@H]32)C1`, the activation was 4.18%.

Consider `COCCc1ccc(OCC2CO2)cc1` (centres undefined), for which the activation was 7.53%.

On to `CC(C)CCCC(C)N` (centres undefined), for which the activation was 0.565%.

For the compound `COc1ccc2cc1Oc1cc3c(cc1OC)CC[N+](C)(C)[C@H]3Cc1ccc(cc1)Oc1c(OC)c(OC)cc3c1[C@@H](C2)[N+](C)(C)CC3`, the activation was 13%.

As for `O=C(O)[C@H]1O[C@H](Oc2cc3oc(-c4ccccc4)cc(=O)c3c(O)c2O)[C@H](O)[C@@H](O)[C@H]1O`, the activation is 28.4%.

Regarding `CC[C@@]1(O)C(=O)OCc2c1cc1n(c2=O)Cc2c-1nc1ccccc1c2/C=N/OC(C)(C)C`, the Potency is 0.0978 µM (active).

Take `CCCSS/C(CCO)=C(\C)N(C=O)Cc1cnc(C)nc1N`: the Potency is 30.9 µM (active).

As for `Cc1cccc(C=NNc2cc(N3CCOCC3)nc(OCCc3ccccn3)n2)c1`, the activation is -13.3%.

With `C/C=C(/C(=C/C)c1ccc(O)cc1)c1ccc(O)cc1`, the activation was 15.1%.

`CNC(=O)c1ccccc1Sc1ccc2c(C=Cc3ccccn3)n[nH]c2c1`: the activation is -28.7%.

As to `COc1ccccc1OCC(O)CO` (centres undefined), the activation was -10.9%.

As to `CCCCCC1Nc2cc(C(F)(F)F)c(S(N)(=O)=O)cc2S(=O)(=O)N1` (centres undefined), the activation is -4.18%.

As for `CC(=O)CC/C=C(\C)CC/C=C(\C)CC/C=C(\C)CCC=C(C)C`, the activation was -15.3%.

In the case of `CCOC(=O)Oc1ccc(CCNC(=O)[C@H](CCSC)NC(C)=O)cc1OC(=O)OCC`, the activation was 16.4%.

For the compound `COc1cc(C=C2CCC/C(=C\c3ccc(O)c(OC)c3)C2=O)ccc1O`, the Potency was 19.5 µM (active).

Turning to `CC1CCc2cc(F)cc3c(=O)c(C(=O)O)cn1c23` (centres undefined), the activation is 23.2%.

As for `CO[C@@H]1C(N(C)C(=O)c2ccccc2)C[C@H]2O[C@]1(C)n1c3ccccc3c3c4c(c5c6ccccc6n2c5c31)C(=O)NC4=O` (some centres undefined), the Potency was 9.68 µM (active).

Take `CN1CC[C@H](c2c(O)cc(O)c3c(=O)cc(-c4ccccc4Cl)oc23)[C@H](O)C1`: the Potency was 0.11 µM (active).

As to `O=S(c1cc(Cl)cc(Cl)c1O)c1cc(Cl)cc(Cl)c1O`, the activation was -0.565%.

On to `COc1ccc2c(c1)c(CC(=O)OC/C=C(\C)CC/C=C(\C)CCC=C(C)C)c(C)n2C(=O)c1ccc(Cl)cc1`, for which the activation is -1.69%.

For the compound `C=C1C(=CC=C2CCCC3(C)[C@@H]([C@H](C)C=CC=CC(O)(CC)CC)CC[C@@H]23)C[C@@H](O)C[C@@H]1O` (some centres undefined), the activation was -6.37%.

Regarding `Oc1c(Cl)cc(Cl)c(Cl)c1Cc1c(O)c(Cl)cc(Cl)c1Cl`, the activation is 19.8%.

Take `CCOCCn1c(C2CCN(CCc3ccc(C(C)(C)C(=O)O)cc3)CC2)nc2ccccc21`: the activation was -6.69%.

For the compound `CCCCCCn1c(=O)c2c(ncn2C)n(C)c1=O`, the activation is -5.08%.

Turning to `CCN(CC)CCc1nc(-c2ccccc2)no1`, the activation is -25.1%.

Consider `COc1cc(-c2ccc(=O)[nH]n2)ccc1OC(F)F`, for which the activation was 2.51%.

Regarding `C[C@]12CCC(=O)C=C1CC[C@@H]1[C@@H]2[C@@H](O)C[C@@]2(C)[C@H]1CC[C@]2(O)C(=O)COC(=O)CCC(=O)O`, the activation was 1.69%.

For the compound `O=C(OCc1ccccc1)c1ccc(O)cc1`, the activation was -15.3%.

On to `COc1ccc(O)cc1`, for which the activation is 1.69%.

For `CCCCCCCC(=O)[O-].CCCCCCCC(=O)[O-].[Zn+2]`, the activation was 14.1%.

With `CC(C)(C)c1ccc(C(=O)CCCCl)cc1`, the activation is 3.95%.

With `Cc1cc(NS(=O)(=O)c2ccc(N)cc2)no1`, the activation is -13.4% and 7.02%.

Take `CC(Oc1c(Cl)cccc1Cl)C1=NCCN1` (centres undefined): the activation was 3.35%.
